Bioassay records from PubChem BioAssay.
FXIa inh mix = FXIa protease inhibitors in compound pools, primary screen, biochemical, 10-compound mixtures | Coagulation factor XI (Homo sapiens), P03951 | purified FXIa, fluorogenic substrate, pooled mixtures | inhibition, % at 5 µM | hit rate 0.19% among 62,000 | AID 680, 2007;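 also: each value is inhibition by a whole ten-compound pool holding the compound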
FXIIa inh mix = human factor XIIa inhibitors, primary screen, biochemical, pooled compound mixtures, fluorogenic substrate | purified FXIIa | inhibition, % at 5 µM | hit rate 0.2% among 62,000
E coli RNAP = E. coli RNAP inhibitors, biochemical; DNA-directed RNA polymerase subunit beta (Escherichia coli (strain K12)), P0A8V2; E. coli RNA polymerase, fluorescence transcription assay; inhibition, %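 (tested at 10 µM)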; hit rate 0.2% among 62,000; in the data active = inhibition above about 20%
Target sequence (P0A8V2 whole entry, looked up): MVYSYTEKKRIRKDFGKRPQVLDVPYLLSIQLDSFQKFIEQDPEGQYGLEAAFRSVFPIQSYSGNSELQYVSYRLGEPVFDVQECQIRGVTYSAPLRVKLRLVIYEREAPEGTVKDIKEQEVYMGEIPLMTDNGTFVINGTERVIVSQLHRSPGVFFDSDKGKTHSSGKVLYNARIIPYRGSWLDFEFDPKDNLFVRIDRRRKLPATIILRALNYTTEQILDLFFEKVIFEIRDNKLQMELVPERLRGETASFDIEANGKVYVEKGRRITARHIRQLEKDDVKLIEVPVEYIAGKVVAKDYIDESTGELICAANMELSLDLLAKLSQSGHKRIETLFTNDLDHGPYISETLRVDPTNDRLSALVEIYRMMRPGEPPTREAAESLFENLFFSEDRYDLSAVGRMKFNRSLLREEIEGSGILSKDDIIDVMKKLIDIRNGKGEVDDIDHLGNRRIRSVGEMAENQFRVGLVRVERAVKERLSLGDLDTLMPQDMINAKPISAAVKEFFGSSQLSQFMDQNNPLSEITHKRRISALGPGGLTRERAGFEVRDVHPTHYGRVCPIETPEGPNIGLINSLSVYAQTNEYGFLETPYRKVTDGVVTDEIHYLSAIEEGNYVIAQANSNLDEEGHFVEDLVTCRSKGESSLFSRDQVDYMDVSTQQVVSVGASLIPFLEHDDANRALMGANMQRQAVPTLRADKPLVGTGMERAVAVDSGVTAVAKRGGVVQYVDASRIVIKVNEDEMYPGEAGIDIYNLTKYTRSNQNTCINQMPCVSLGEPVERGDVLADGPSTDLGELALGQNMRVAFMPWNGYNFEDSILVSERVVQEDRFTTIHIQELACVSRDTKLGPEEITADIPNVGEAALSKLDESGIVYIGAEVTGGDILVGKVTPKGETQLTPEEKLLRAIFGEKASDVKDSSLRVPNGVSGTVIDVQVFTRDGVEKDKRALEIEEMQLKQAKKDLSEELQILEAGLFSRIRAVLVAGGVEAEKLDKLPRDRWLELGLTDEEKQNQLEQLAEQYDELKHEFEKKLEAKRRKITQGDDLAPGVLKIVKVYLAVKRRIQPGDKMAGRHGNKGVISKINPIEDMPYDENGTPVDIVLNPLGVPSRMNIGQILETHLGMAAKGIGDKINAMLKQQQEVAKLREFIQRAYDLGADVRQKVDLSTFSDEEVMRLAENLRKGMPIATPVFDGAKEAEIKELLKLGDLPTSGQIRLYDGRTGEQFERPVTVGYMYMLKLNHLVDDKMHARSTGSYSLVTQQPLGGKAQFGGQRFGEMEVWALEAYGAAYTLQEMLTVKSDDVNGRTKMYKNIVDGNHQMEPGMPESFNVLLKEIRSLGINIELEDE
C1s block = complement C1s protease inhibitors, primary screen, biochemical, 10-compound mixtures | hit rate 0.16% among 62,000 | Complement C1s subcomponent (Homo sapiens), P09871 | purified C1s, fluorogenic AMC substrate, pooled mixtures | mean inhibition % of two 10-compound mixtures (hits give high values), % at 5 µM (by protocol) | AID 538, 2006;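 active = inhibition above 20% in each of the two 10-compound mixture wells holding the compound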
CatG inh = human cathepsin G inhibitors, primary screen, biochemical, pooled compound mixtures, AMC fluorescence. hit rate 0.2% among 62,000. inhibition, % at 5 µM (by protocol). P08311. AID 581, 2007. purified enzyme, AMC-tetrapeptide fluorescence;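 active = inhibition above 20% in each of the two mixture wells holding the compound; inactive = inhibition of 20% or less in either well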
Each line names hits and unclear results; the compound was inactive in the other large screens. Rows were chosen to be rich in hits. Some 0.65% of all compounds tested hit in one or more screens of this group. Rule as the data show it, unless noted: active = inhibition above about 20% (passing the limit was not always enough); inactive = the rest.

COc1ccc(C(=O)n2nc(-c3ccccc3)nc2N)cc1OC	CatG inh 43.6
COc1ccc(N(C(=O)Nc2ccc(Cl)cc2)C2=NCCC2)cc1	none
COc1ccc(N2C(=O)C3CCCN3C2c2cccc(C)c2)cc1Cl (stereo not drawn)	FXIIa inh mix 22.6
Cn1c(=O)c2cc(S(=O)(=O)Nc3ccc4c(c3)OCO4)ccc2n(C)c1=O	none
COc1ccc(N2C(=O)C3CCCN3C2c2ccccc2)cc1Cl (stereo not drawn)	none
COc1ccc(-c2nnc3n2N=C(c2ccccc2)CS3)cc1OC	FXIIa inh mix 32.0
Cn1c(=O)n(C)c2cc(C(=O)O)ccc21	none
CCCCN1C(=O)/C(=C2\SC(N3CCCCC3)=NC2=O)c2ccccc21	C1s block 22.8 (no result: E coli RNAP)
COc1cccc(-c2nc(CS(=O)CC(=O)NCc3ccc4c(c3)OCO4)c(C)o2)c1 (stereo not drawn)	none
Cc1c(NC(=O)C2Cc3ccccc3CN2C(=O)c2ccco2)c(=O)n(-c2ccccc2)n1C (stereo not drawn)	C1s block 20.8
O=C(O)COCc1nc2ccccc2[nH]1	C1s block 21.9 (no result: E coli RNAP)
Cc1ccc(C(=O)CCNc2ccc(F)c(Cl)c2)o1	none
COc1ccc(-n2c(Cc3cccn3C)nnc2SCC(=O)Nc2ccc3c(c2)OCO3)cc1	none
CCOc1ccc(NCc2nnc(SCC(=O)Nc3cc(C)on3)n2-c2ccccc2OC)cc1	none
CS(=O)(=O)Nc1ccc(C(=O)NC2CCCC2)cc1	none
COc1ccccc1NC(=O)CSc1nnc(-c2ccccn2)n1Cc1ccco1	FXIa inh mix 50.2, CatG inh 31.1
Cc1c(NC(=O)C2CCCN2S(=O)(=O)c2ccccc2)c(=O)n(-c2ccccc2)n1C (stereo not drawn)	none
Cc1ccc(N2CCCn3c2nc2c3c(=O)n(CCN3CCOCC3)c(=O)n2C)cc1	none
CCn1c(SCC(=O)N2CCCc3ccccc32)nnc1-c1cccs1	none
O=C(Oc1ccc2ccccc2c1)c1ccco1	none
O=C(Oc1ccc(Cl)cc1N1C(=O)CCC1=O)c1ccco1	C1s block 26.3
Nc1ccccc1-c1nnc(SCc2ccccc2F)[nH]c1=O	none
Cc1ccc(-n2c(N)c(C(N)=O)sc2=S)c(C)c1	none
O=C(c1csc2c1CCCC2)n1cccn1	FXIa inh mix 45.2, C1s block 52.3, CatG inh 47.9
COc1cccc(C2NC(=O)NC(C)=C2C(=O)Nc2cccc(C)c2C)c1 (stereo not drawn)	FXIIa inh mix 21.4
Cc1ccc(C)c(-n2c(N)c(C(N)=O)sc2=S)c1	E coli RNAP 40.1
CC(=O)NC12CC3CC(C1)CC(C(=O)OCC(=O)Nc1ncc(Cl)cc1Cl)(C3)C2	none
CCC(CC)C(=O)Nc1c2c(nn1-c1ccc(OC)cc1)CS(=O)C2 (stereo not drawn)	none
Cc1cccc(NC(=O)c2cnc3scc(C)n3c2=O)c1	none
Nc1nc(Cn2nnc(-c3ccccc3F)n2)nc(N2CCOCC2)n1	none
O=S(=O)(Nc1ccc2c(c1)OCO2)c1ccc(Br)s1	none
COc1ccc(CCNC(=O)c2cc(-c3ccccc3)on2)cc1OC	FXIIa inh mix 47.3
O=C(NCc1ccccn1)C1CCCN(S(=O)(=O)c2cccc3nsnc23)C1 (stereo not drawn)	none
COc1ccccc1-c1cc(C(=O)NCc2ccc(F)cc2)no1	none (no result: CatG inh)
NC(=O)c1ccccc1NC(=O)CN1CCOCC1	FXIa inh mix 20.3
CC(=O)NCCc1ccc(S(=O)(=O)Nc2cccnc2)cc1	none
CCOC(=O)Cn1cnc2sc3c(c2c1=O)CCC3	FXIIa inh mix 56.9
Cc1ccc(N=Cc2cccc(O)c2O)c(C)c1	none
CCOC(=O)C(C(=O)OCC)[C@@H]1CS(=O)(=O)C[C@H]1C(C(=O)OCC)C(=O)OCC	none
CCOc1ccc(NC(=O)CN(C)CC(=O)NC2CCCc3ccccc32)cc1OCC (stereo not drawn)	none
CCc1ccc(O)c(N=Cc2ccccc2O)c1	E coli RNAP 27.4
Nc1nc(Cn2nnc(-c3ccccc3Cl)n2)nc(N2CCOCC2)n1	FXIIa inh mix 20.9
COC(=O)CSc1nnc(CNC(=O)Cc2ccccc2)n1C	FXIa inh mix 26.1
O=C1c2ccccc2C(=O)N1CSc1ncccn1	none
c1ccc(-c2nnc(-c3ccccn3)nn2)nc1	E coli RNAP 24.5
Cc1csc2ncc(C(=O)Nc3ccon3)c(=O)n12	E coli RNAP 23.5
O=C(O)CCCC(=O)Nc1ccccc1C(=O)O	C1s block 49.3
CC1=C(C(=O)OCC2CCCO2)C(c2ccncc2)C2=C(CC(C)(C)CC2=O)N1 (stereo not drawn)	none
CN(C)c1oc(-c2ccc(OCc3ccccc3)cc2)nc1C#N	FXIa inh mix 22.5
CCOC(=O)N1CCC(Nc2c(NCCCN(C)Cc3ccccc3)c(=O)c2=O)CC1	none
CC(C)(C)c1ccc(O)c(N)c1	E coli RNAP 24.3
Cc1ccc(-c2nn3c(C)nnc3s2)cc1NC(=O)c1ccc(OC(C)C)cc1	FXIa inh mix 22.2
CCn1c(SC(C)C(=O)OC)nnc1-c1c[nH]c2ccccc12 (stereo not drawn)	none
O=C(Oc1ccc(-n2cnnn2)cc1)c1ccco1	C1s block 30.9
O=C1CSC(=Nc2ccc(O)cc2)N1c1ccc(O)cc1	CatG inh 39.1
Cc1ccccc1NS(=O)(=O)c1cc(S(C)(=O)=O)ccc1Cl	none
COC(=O)CSC1=C(C#N)C(c2ccc(F)cc2)CC(=O)N1 (stereo not drawn)	E coli RNAP 20.7
O=c1cc(-c2ccccc2)nc2nc(-c3ccccc3)[nH]n12	C1s block 44.2
COCCN(CCOC)Cc1c(C)[nH]c2ccccc2c1=O	none
CC(=O)Nc1cc(OC(=O)c2ccco2)cc(OC(=O)c2ccco2)c1	FXIa inh mix 25.0 (no result: E coli RNAP)
Cc1ccc(N(CC(=O)Nc2cccc(C)c2)S(=O)(=O)c2cccc3nonc23)cc1	none
COc1ccc(Cc2c(O)nc(SC)n(C(C)=O)c2=O)cc1	E coli RNAP 25.4
CCCCn1c(SCC(=O)NC(C)(C)C)nnc1-c1ccco1	FXIIa inh mix 21.0
CCn1c(SCC(=O)N2CCOCC2)nnc1-c1cccs1	FXIa inh mix 20.9
CCCCC(=O)Nc1ccc(NC(=O)c2cccnc2)cn1	C1s block 21.0
O=C(c1ccco1)N1C(=O)c2cccc3cccc1c23	C1s block 25.4
Cc1cc(NS(=O)(=O)c2ccccc2)c(C)c(Cl)c1O	E coli RNAP 20.6
Cc1cc2c3nonc3ccc2n1-c1ccccc1	none
Cc1ccc(S(=O)(=O)NCC(c2cccnc2)N(C)C)cc1 (stereo not drawn)	none
COc1ccccc1-c1cc(C(=O)NCc2ccccc2)no1	CatG inh 51.1
O=C1N=C(N2CCOCC2)S/C1=C1\C(=O)N(Cc2ccccc2)c2ccc(Br)cc21	none
O=C(Oc1ccc(N2C(=O)CCC2=O)cc1)c1ccco1	none
COc1ccc2[nH]c(=O)c(CN(Cc3nnnn3Cc3ccc(F)cc3)CC3CCCO3)cc2c1 (stereo not drawn)	FXIIa inh mix 21.4
